The full ranking holds about 9,900 sequences; the median of “r (bound/input frequency ratio)” is about 0.7, and the highest 2% start at about 6.5. Only a selection was taken, and the highest values are over-represented in it overall.

B1: ENSMUSG00000032194.229|Kank2 (ssRNA)
RNA: GGGAGUUCUACAGUCCGACGAUCGCUUCGAUAUCCGCAUGCUAUCAAGUCUCCCUGUCGUAUCCAGAUCACAGCUGAACCCACUGGGCCUUGGCGCCAAACCUCAGCAGGGCAGCAUUGAGACUCAUGGACUAAAGGAAAGUGUUCACUCUUCUAGACAAGUGGGUCUCUUGGUUUGAUGGAGUCUUACUCCGCUUGAGUUUUGUAGAAGGGGUUUGUCUAAGGCAUAGAGGCUUGGUUGGCAUAAGAAAAUAAGAUGGACAGAUGGAUGGGUGGAUGGAUGGAUGGCUGAUUGAGUGGGUGGCUCUUGCGGUCGCACUAGUGUGGAAUUCUCGGGUGUCAAGG
B2: ENSMUSG00000028439.221|Fam219a (ssRNA)
RNA: GGGAGUUCUACAGUCCGACGAUCGCUUCGAUAUCCGCAUGCUAAGCUCCUAAGCAAUUCCCAGGCUUCUCUAGGGCUUCAGUUCUCACAACUGGAAAAUAAAGAGUAGCUGACAUCACCGACAGAGUCUUUUCAUACCAGAAGGAAUUUCUUCACAGGAGUUUCUGCAAAAGACUAUGACAUCUGUGUGUCUGUGGUCUCACGAGGUACCUGGAGGUGUAUGUGCACGGACAUGGGAAGUACGUGAAGAUUUAUUUCGGGAAAAGUGGUGUGUGUGUAGCUGUACUGGGUGUCAUGUAUGCUGCUCUUGCGGUCGCACUAGUGUGGAAUUCUCGGGUGUCAAGG
B3: ENSMUSG00000032194.287|Kank2 (ssRNA)
RNA: GGGAGUUCUACAGUCCGACGAUCGCUUCGAUAUCCGCAUGCUAGUGGACGGAUGAGUGUGGGGUGGGUGGAUGGAUAAAUGAGCAAUGGAUGAGAAACUGGGUUGGCUGGUGGGUAGAUGUCAUGAUGGAGUCUUUGCACGUGUAUGAAACAGAAAACCAAACUUCAGGACAGACAGCUGCUGGUGUCUCUGGAUGCUCACAGCCUAGGGCACAUUUGAAAGGUCGUGCUCUGAGCUGAGCCCUGAGUUCCAGCCUUGUAGCCAGCAAGGGAGUUUAUUUAAGGUUCUGGAAGCAUCAGCUAUCUCUUGCGGUCGCACUAGUGUGGAAUUCUCGGGUGUCAAGG
B4: ENSMUSG00000032194.281|Kank2 (ssRNA)
RNA: GGGAGUUCUACAGUCCGACGAUCGCUUCGAUAUCCGCAUGCUAAUGAAUGGAUGGAUGGACAGGUGGGUGGAUGGAUGGGUGGACGGAUGAGUGUGGGGUGGGUGGAUGGAUAAAUGAGCAAUGGAUGAGAAACUGGGUUGGCUGGUGGGUAGAUGUCAUGAUGGAGUCUUUGCACGUGUAUGAAACAGAAAACCAAACUUCAGGACAGACAGCUGCUGGUGUCUCUGGAUGCUCACAGCCUAGGGCACAUUUGAAAGGUCGUGCUCUGAGCUGAGCCCUGAGUUCCAGCCUUGUAGCCAGCACUCUUGCGGUCGCACUAGUGUGGAAUUCUCGGGUGUCAAGG
B5: ENSMUSG00000032194.228|Kank2 (ssRNA)
RNA: GGGAGUUCUACAGUCCGACGAUCGCUUCGAUAUCCGCAUGCUAGUCCUCUCAAGUCUCCCUGUCGUAUCCAGAUCACAGCUGAACCCACUGGGCCUUGGCGCCAAACCUCAGCAGGGCAGCAUUGAGACUCAUGGACUAAAGGAAAGUGUUCACUCUUCUAGACAAGUGGGUCUCUUGGUUUGAUGGAGUCUUACUCCGCUUGAGUUUUGUAGAAGGGGUUUGUCUAAGGCAUAGAGGCUUGGUUGGCAUAAGAAAAUAAGAUGGACAGAUGGAUGGGUGGAUGGAUGGAUGGCUGAUUGAGUCUCUUGCGGUCGCACUAGUGUGGAAUUCUCGGGUGUCAAGG
B6: ENSMUSG00000032194.283|Kank2 (ssRNA)
RNA: GGGAGUUCUACAGUCCGACGAUCGCUUCGAUAUCCGCAUGCUAAUGGACAGGUGGGUGGAUGGAUGGGUGGACGGAUGAGUGUGGGGUGGGUGGAUGGAUAAAUGAGCAAUGGAUGAGAAACUGGGUUGGCUGGUGGGUAGAUGUCAUGAUGGAGUCUUUGCACGUGUAUGAAACAGAAAACCAAACUUCAGGACAGACAGCUGCUGGUGUCUCUGGAUGCUCACAGCCUAGGGCACAUUUGAAAGGUCGUGCUCUGAGCUGAGCCCUGAGUUCCAGCCUUGUAGCCAGCAAGGGAGUUUAUUCUCUUGCGGUCGCACUAGUGUGGAAUUCUCGGGUGUCAAGG
B7: ENSMUSG00000028439.219|Fam219a (ssRNA)
RNA: GGGAGUUCUACAGUCCGACGAUCGCUUCGAUAUCCGCAUGCUAGCAUUCUCCCUGAGCUCCUAAGCAAUUCCCAGGCUUCUCUAGGGCUUCAGUUCUCACAACUGGAAAAUAAAGAGUAGCUGACAUCACCGACAGAGUCUUUUCAUACCAGAAGGAAUUUCUUCACAGGAGUUUCUGCAAAAGACUAUGACAUCUGUGUGUCUGUGGUCUCACGAGGUACCUGGAGGUGUAUGUGCACGGACAUGGGAAGUACGUGAAGAUUUAUUUCGGGAAAAGUGGUGUGUGUGUAGCUGUACUGGGUGCUCUUGCGGUCGCACUAGUGUGGAAUUCUCGGGUGUCAAGG
B8: ENSMUSG00000032194.282|Kank2 (ssRNA)
RNA: GGGAGUUCUACAGUCCGACGAUCGCUUCGAUAUCCGCAUGCUAGGAUGGAUGGACAGGUGGGUGGAUGGAUGGGUGGACGGAUGAGUGUGGGGUGGGUGGAUGGAUAAAUGAGCAAUGGAUGAGAAACUGGGUUGGCUGGUGGGUAGAUGUCAUGAUGGAGUCUUUGCACGUGUAUGAAACAGAAAACCAAACUUCAGGACAGACAGCUGCUGGUGUCUCUGGAUGCUCACAGCCUAGGGCACAUUUGAAAGGUCGUGCUCUGAGCUGAGCCCUGAGUUCCAGCCUUGUAGCCAGCAAGGGAGCUCUUGCGGUCGCACUAGUGUGGAAUUCUCGGGUGUCAAGG
B9: ENSMUSG00000028439.220|Fam219a (ssRNA)
RNA: GGGAGUUCUACAGUCCGACGAUCGCUUCGAUAUCCGCAUGCUAUCCCUGAGCUCCUAAGCAAUUCCCAGGCUUCUCUAGGGCUUCAGUUCUCACAACUGGAAAAUAAAGAGUAGCUGACAUCACCGACAGAGUCUUUUCAUACCAGAAGGAAUUUCUUCACAGGAGUUUCUGCAAAAGACUAUGACAUCUGUGUGUCUGUGGUCUCACGAGGUACCUGGAGGUGUAUGUGCACGGACAUGGGAAGUACGUGAAGAUUUAUUUCGGGAAAAGUGGUGUGUGUGUAGCUGUACUGGGUGUCAUGUCUCUUGCGGUCGCACUAGUGUGGAAUUCUCGGGUGUCAAGG
B10: ENSMUSG00000032194.288|Kank2 (ssRNA)
RNA: GGGAGUUCUACAGUCCGACGAUCGCUUCGAUAUCCGCAUGCUAGGAUGAGUGUGGGGUGGGUGGAUGGAUAAAUGAGCAAUGGAUGAGAAACUGGGUUGGCUGGUGGGUAGAUGUCAUGAUGGAGUCUUUGCACGUGUAUGAAACAGAAAACCAAACUUCAGGACAGACAGCUGCUGGUGUCUCUGGAUGCUCACAGCCUAGGGCACAUUUGAAAGGUCGUGCUCUGAGCUGAGCCCUGAGUUCCAGCCUUGUAGCCAGCAAGGGAGUUUAUUUAAGGUUCUGGAAGCAUCAGCUAUGACCCACUCUUGCGGUCGCACUAGUGUGGAAUUCUCGGGUGUCAAGG
B11: ENSMUSG00000032194.289|Kank2 (ssRNA)
RNA: GGGAGUUCUACAGUCCGACGAUCGCUUCGAUAUCCGCAUGCUAGUGUGGGGUGGGUGGAUGGAUAAAUGAGCAAUGGAUGAGAAACUGGGUUGGCUGGUGGGUAGAUGUCAUGAUGGAGUCUUUGCACGUGUAUGAAACAGAAAACCAAACUUCAGGACAGACAGCUGCUGGUGUCUCUGGAUGCUCACAGCCUAGGGCACAUUUGAAAGGUCGUGCUCUGAGCUGAGCCCUGAGUUCCAGCCUUGUAGCCAGCAAGGGAGUUUAUUUAAGGUUCUGGAAGCAUCAGCUAUGACCCAAAGCACCUCUUGCGGUCGCACUAGUGUGGAAUUCUCGGGUGUCAAGG
B12: ENSMUSG00000032194.230|Kank2 (ssRNA)
RNA: GGGAGUUCUACAGUCCGACGAUCGCUUCGAUAUCCGCAUGCUACUCCCUGUCGUAUCCAGAUCACAGCUGAACCCACUGGGCCUUGGCGCCAAACCUCAGCAGGGCAGCAUUGAGACUCAUGGACUAAAGGAAAGUGUUCACUCUUCUAGACAAGUGGGUCUCUUGGUUUGAUGGAGUCUUACUCCGCUUGAGUUUUGUAGAAGGGGUUUGUCUAAGGCAUAGAGGCUUGGUUGGCAUAAGAAAAUAAGAUGGACAGAUGGAUGGGUGGAUGGAUGGAUGGCUGAUUGAGUGGGUGGGUGGGUCUCUUGCGGUCGCACUAGUGUGGAAUUCUCGGGUGUCAAGG

The target in this experiment is TDP-43 (Homo sapiens, UniProt Q13148 1-414). The experiment is described as follows: RNA Bind-n-Seq with designed 260-mer pool; 25 mM Tris-HCl, 150 mM KCl, 3 mM MgCl2, BSA (printed 500 mg/mL), 20 units/mL SUPERase IN; pH not stated; 500 nM RNA pool, 1 h, 4 C; TDP-43 5, 50, 500 nM; high values mean tight binding. Conditions: protein: recombinant; tags: SBP (GST cleaved off with PreScission; pGEX-GST-SBP). In outline: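 Recombinant SBP-tagged TDP-43 at 5, 50 or 500 nM was captured on streptavidin beads, then incubated 1 h at 4 °C with 500 nM of an in vitro-transcribed 260-nt 3′ UTR oligo pool in 25 mM Tris-HCl, 150 mM KCl, 3 mM MgCl2, BSA and SUPERase IN. Bound RNA was washed, eluted with biotin, reverse transcribed, PCR-amplified and sequenced. Binding is R, each oligo's mapped-read-normalized abundance in the bound sample divided by its abundance in input. Duplicates used two independent protein batches.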
Sequence of TDP-43 (Q13148 whole entry): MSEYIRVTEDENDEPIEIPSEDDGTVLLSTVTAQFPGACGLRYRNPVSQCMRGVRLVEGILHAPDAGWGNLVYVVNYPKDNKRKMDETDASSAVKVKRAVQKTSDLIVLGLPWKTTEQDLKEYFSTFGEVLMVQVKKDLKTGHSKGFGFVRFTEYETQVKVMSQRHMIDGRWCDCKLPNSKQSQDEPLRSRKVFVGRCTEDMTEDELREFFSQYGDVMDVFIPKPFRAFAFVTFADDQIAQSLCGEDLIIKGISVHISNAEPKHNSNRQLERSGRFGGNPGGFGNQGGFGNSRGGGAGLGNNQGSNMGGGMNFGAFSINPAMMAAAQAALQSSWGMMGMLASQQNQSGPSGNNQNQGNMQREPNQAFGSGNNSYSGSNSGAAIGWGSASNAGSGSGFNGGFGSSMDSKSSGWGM
B1: the binding signal is 4.54 R (bound/input frequency ratio).

As for B2, the binding signal was 2.59 R (bound/input frequency ratio).

Turning to B3, the binding signal was 5.94 R (bound/input frequency ratio).

As for B4, the binding signal was 6.24 R (bound/input frequency ratio).

With B5, the binding signal was 7.26 R (bound/input frequency ratio).

Regarding B6, the binding signal is 3.66 R (bound/input frequency ratio).

Consider B7, for which the binding signal was 1.85 R (bound/input frequency ratio).

B8: the binding signal is 6.52 R (bound/input frequency ratio).

With B9, the binding signal was 6.53 R (bound/input frequency ratio).

As to B10, the binding signal was 6.68 R (bound/input frequency ratio).

As to B11, the binding signal was 3.69 R (bound/input frequency ratio).

B12: the binding signal is 4.66 R (bound/input frequency ratio).

The record behind these values is publication PMC12864922, “TDP-43 directly inhibits mRNA accumulation in neurites through modulation of mRNA stability”.
